Source: PubChem BioAssay (National Center for Advancing Translational Sciences (NCATS))
Many of the other results were omitted from the sample, so hits are more common in it than they were.
Shiga inhibitor – A qHTS for Small Molecule Inhibitors of Shiga Toxin; hit rate 9.2% among 290,000; inhibition, % at 38.7 µM; Vero cells, Shiga toxin protein synthesis inhibition reporter; in the data active = inhibition mostly above about 28%, no sharp cut-off; inactive = mostly below about 43%; also: 0% is about no effect
Vaccinia mCherry – qHTS for Stage-Specific Inhibitors of Vaccinia Orthopoxvirus: mCherry Reporter Primary qHTS. Vaccinia virus mCherry reporter infection, fluorescence. Potency, µM (highest dose often 36.5 µM), without a hit: top-dose activity change, negative = inhibition, hits mostly inhibitors. hit rate 0.63% among 310,000. AID 720579, 2013; calls by dose curve; tested in A549 cells; also: potency is read from the fitted curve at half-maximal effect; % is scaled to controls: 0 for no effect and ±100 for the full control effect; nearly all actives have a fitted effect of over 35% in size
MARV entry inh – qHTS for inhibitors of binding or entry into cells for Marburg Virus | Marburg virus pseudotyped entry inhibition, cell reporter | Potency, µM (top dose mostly 37.8 µM), without a hit: top-dose activity change, negative = inhibition, actives largely listed as inhibitors | hit rate 1.8% among 300,000 | AID 540276, 2011; calls by dose curve; tested in HEK293 cells; also: potency is read from the fitted curve at half-maximal effect; % is scaled to controls: 0 for no effect and ±100 for the full control effect
CHX counter – Cycloheximide Counterscreen for Small Molecule Inhibitors of Shiga Toxin; cell reporter, cycloheximide protein synthesis inhibition counterscreen; max response, %; hit rate 12% among 300,000; AID 2314, 2010; in the data active = max response mostly above about 13%, no sharp cut-off; inactive = mostly below about 14%; also: read at 38.3 µM for the half of the compounds with a filed dose; 0% is about no effect
LASV entry inh – qHTS for Inhibitors of binding or entry into cells for Lassa Virus | Potency, µM (titrated, usually from 37.9 µM), inactives show top-dose activity change, negative = inhibition, actives largely listed as inhibitors | Lassa virus pseudotype entry inhibition, cell reporter | hit rate 1.2% among 300,000; calls by dose curve; tested in HEK293 cells; also: potency is read from the fitted curve at half-maximal effect; % is scaled to controls: 0 for no effect and ±100 for the full control effect; nearly all actives have a fitted effect of over 50% in size
Vaccinia Venus – qHTS for Stage-Specific Inhibitors of Vaccinia Orthopoxvirus: Venus Reporter Primary qHTS; Potency, µM (highest dose often 36.5 µM), for inactives: at the top dose activity change, negative = inhibition, usual class: inhibitors; hit rate 0.46% among 330,000; AID 720580, 2013; Vaccinia virus Venus reporter expression, fluorescence; calls by dose curve; tested in A549 cells; also: potency is read from the fitted curve at half-maximal effect; % is scaled to controls: 0 for no effect and ±100 for the full control effect; nearly all actives have a fitted effect of over 30% in size
Starred values were filed as active, the others as inactive; i = inactive; ? = inconclusive; · = no result shown; [ ] = dose if it differs, or a comment.

SMILES	Shiga inhibitor	Vaccinia mCherry	MARV entry inh	CHX counter	LASV entry inh	Vaccinia Venus
Cc1cccc(CNC(=O)c2cnn(-c3nccc(-c4cc5ccccc5o4)n3)c2C2CC2)n1	·	-21%	·	·	·	-11%
CC(C)NC(=O)CSc1ncccc1-c1nc2ccccc2[nH]1	24	·	·	13*	·	·
N#C/C(=C/c1cn(Cc2ccc(F)cc2)c2ccccc12)C(=O)Nc1cccc(Cl)c1	·	-18%	·	·	-9%[46.1 µM]	-9%
COc1cc2oc3ccccc3c2cc1N(CC(=O)N(C)C)S(=O)(=O)c1ccccc1	-19	·	?	-3	?	-19%
COc1ccc(C(=O)Nc2nc3ccccc3[nH]2)cc1	-10	-18%	?	-8	?	?
COc1ccccc1NC(=O)c1csc2c1CCC(C)C2 (stereo not given)	67*	·	·	51*	·	·
Fc1ccc(NCc2cn3ccccc3n2)cc1	77*	·	?	53*	?	-12%
COc1ccc(C(=O)NC2CC2)cc1OC1CCN(C(C)CSC)CC1 (stereo not given)	-7	·	·	9	·	·
Brc1cc(Cc2nnc(-c3ccccc3)o2)c(Br)s1	24	13%	?	14*	1%[46.1 µM]	25%
COc1ccc(Nc2nc(CC(C)=O)ns2)cc1	68*	·	16%	27*	?	1%
O=C1CCCC/C1=C/Nc1ccc2c(c1)OCO2	109*	·	3%	30*	1%	·
Cc1nn(C)c(Sc2ccccc2N)c1[N+](=O)[O-]	90	·	·	29*	·	·
O=[N+]([O-])c1ccc(O)c(/C=N/Nc2ccccc2Cl)c1	69*	-13%	?	40*	?	-20%
CCOC(=O)c1ccccc1NC(=O)Cn1c(-c2nonc2N)nc2ccccc21	-19	·	0.052µM*	0	?	·
O=C(NCCc1ccccc1)c1ccc2nccnc2c1	17	i	1.3µM*	-3	2.8µM*	-2%
Cc1ccccc1NC(=O)c1ccc(F)c(S(=O)(=O)NC2CCCC2)c1	·	-11%	·	·	-10%[46.1 µM]	-13%
CCOC(=O)N1CCN(c2ccc(C(C)=O)cc2F)CC1	17	-10%	9%	9	9%	-9%
CCC(C)OC(=O)n1ccc(C(=O)Nc2nccs2)n1 (stereo not given)	68*	?	7%	32*	21%	?
CCc1ccc(-c2nc(CSCC(=O)NCc3ccc(C)cc3)c(C)o2)cc1	·	-10%[7.34 µM]	10%[46.1 µM]	·	11%[46.1 µM]	-11%[7.34 µM]
O=C(c1ccc(Cl)cc1)N1CCC(C(=O)N2CCN(c3ncccn3)CC2)CC1	·	-15%	11%	·	-11%	-8%
COc1cccc(NC(=O)c2ccc(NCCCN3CCC(C)CC3)c([N+](=O)[O-])c2)c1	-10	i	4µM*	-4	-15%[46.1 µM]	-16%
Cc1csc(NC(=O)c2cccc(S(=O)(=O)N3CCN(C)CC3)c2)n1	21	7%	10%[46.1 µM]	5	12%	3%
COc1cc(C(=O)C(=O)c2ccc(OC)c(OC)c2)ccc1O	·	-5%	4%[46.1 µM]	·	-29%[46.1 µM]	0%
CCOC(=O)c1ccc(CSc2nncn2N)o1	-14	·	?	2	?	·
Cc1nc(-c2cccc(NC(=O)Cc3ccccc3)c2)cs1	23	-18%	18%[46.1 µM]	32*	?	-19%
SMILES	Shiga inhibitor	Vaccinia mCherry	MARV entry inh	CHX counter	LASV entry inh	Vaccinia Venus
COc1ccccc1C(O)c1ncc(-c2ccccc2C)[nH]1 (stereo not given)	·	-4%	·	·	·	0%
Cn1cc(-c2cc3n(n2)CCC(=O)N3CCCC(=O)Nc2ccccc2F)c2ccccc21	·	-17%	·	·	-1%[46.1 µM]	-8%
Cc1cc(NS(=O)(=O)c2ccc3c(c2)OCCO3)no1	6	·	·	-2	·	·
Cc1ccc(SCc2c(-c3ccccc3)nn(C)c2Cl)cc1	-1	·	-8%	-4	?	-19%
Cc1ncc(CO)c(/C=N/Nc2ccc(C(F)(F)F)cn2)c1O	-4	?	4µM*	-4	?	-17%
CN(C)c1ccc(NC(=O)CN2CCN(CC(=O)Nc3ccc(Br)cc3)CC2)cc1	·	-10%	·	·	-1%[46.1 µM]	-12%
Clc1ccccc1OCCn1cnc2ccccc21	72*	-27%	5%	31*	34%[14.3 µM]	-18%
CN(CCCC1CCCC1)C(=O)CCc1nnc(-c2ccccc2)o1	53*	-4%	?	32*	29%[46.1 µM]	-5%
CO/N=C(\C(=O)N[C@@H]1C(=O)N2C(C(=O)O)=C(CSc3nc(=O)c(O)nn3C)CS[C@H]12)c1csc(N)n1	·	-14%	·	·	·	?
O=C(Nc1ccc(NC(=O)c2ccco2)nc1)c1cccnc1	54*	-9%	?	21	?	3%
O=C(c1ccccc1)c1cc2cc(Cl)ccc2[nH]1	40*	-10%	25%[46.1 µM]	32*	19%[46.1 µM]	-2%
Cc1cc(C(=O)OCC(=O)N2c3ccccc3CC2C)c(C)o1 (stereo not given)	36*	·	3%	12	14%	-16%
CSc1ccc(CN2CCCC(N3CCN(c4ccccc4)CC3)C2)cc1 (stereo not given)	-2	·	·	-1	·	·
Cc1cc(C)cc(NC(=O)Cn2nnc(C(=O)NCc3ccc(F)cc3)c2N)c1	4	i[7.34 µM]	·	13	·	0%[7.34 µM]
O=c1cc(-c2ccccc2)oc2cc(O)cc(O)c12	·	13%	·	·	·	?
CO[C@H]1[C@H](NC(=O)c2ccsc2)c2ccccc2C12CCN(Cc1c(O)ccc3ccccc13)CC2	·	-11%	·	·	·	4%
CNc1ccc(C=O)cc1Br	·	-14%	·	·	·	-4%
COc1ccc(-n2nc(C(=O)NCC(=O)N3CCCC(C)C3)c3ccccc3c2=O)cc1Cl (stereo not given)	36*	-19%	-27%[46.1 µM]	17*	?	-10%
CCn1nccc1C(=O)Nc1cc(Cl)ccc1Cl	2	-29%	-13%	-1	-3%	-21%
COc1cccc(C(O)c2cnc(C(C)C)n2C)c1 (stereo not given)	8	-15%[7.34 µM]	12%[46.1 µM]	-1	2%	-2%[7.34 µM]
O=C(O)c1ccc(N/N=C/c2ccncc2)cc1	35*	·	·	25*	·	·
CCOc1ccc(NC(=S)N2CCC(c3ccc(C)cc3)C2)cc1 (stereo not given)	-8	·	·	-2	·	·
CCc1ccc(OC(=O)/C=C/c2ccco2)cc1	30*	·	·	33*	·	·
C/C(=N\NC(=O)c1cc(C)oc1C)c1ccc2ccccc2c1	23	6%	?	17	-30%	-14%
CCCN(CCC)C(=O)Cn1c(=O)n(-c2cccc(OC)c2)c(=O)c2c3c(sc21)CCCC3	·	-2%	?	·	29%[46.1 µM]	-9%
COc1ccccc1C(=O)NNC(=O)C1CC=CCC1 (stereo not given)	34	-11%	?	25*	10%[46.1 µM]	-9%
O=C(CN1CCN(c2ccccn2)CC1)Nc1ccc2ccccc2c1	60*	·	?	45*	-10%	1%
Nc1c(C(=O)Nc2ccccc2)sc2nc3c(c(-c4ccco4)c12)CCCC3	14	?	1%[46.1 µM]	3	-18%	-28%
